According to PubChem BioAssay AID651742 (Broad Institute, 2012):
The campaign covered roughly 5,600 compounds. About 780 (14%) were called active. Not shown: some 3% with an inconclusive outcome.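 The calls were made as follows: active = mean signal decrease across replicates above about 35% based on untreated-well scatter, with enough replicates individually passing (limit read from the data); inconclusive = no rule stated though some were filed; inactive = the rest.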 The list is a sample of the results.

assay: cytotoxicity in mouse NIH/3T3 fibroblasts, confirmation, cytotoxicity control for T. cruzi proliferation inhibitor project, cell-based, cherry-pick, single point (AID 651742); settings: NIH/3T3 viability, CellTiter-Glo ATP luminescence, 90 h; at 8.35 µM; hits give high values;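 also: 0% = median of neutral control wells and 100% = median of positive control wells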

SMILES | cytotoxicity (signal decrease)
CC(C)(C)[S@@](=O)N1Cc2cc(C(=O)NCc3ccc4c(c3)OCO4)nc(-c3cccc(-c4ccccc4)c3)c2[C@H]1CCO | 24% (inactive)
Cc1ccc(S(=O)(=O)Nc2ccc3c(c2)C(=O)N([C@H](C)CO)C[C@H](C)[C@H](CN(C)Cc2ccc(Cl)c(Cl)c2)O3)cc1 | 17% (inactive)
O=C(Nc1ccc(-c2ccccc2)cc1)[C@H]1[C@H](CO)[C@H]2Cn3c(cccc3=O)[C@H]2N1CC1CC1 | 8.32% (inactive)
Cc1noc(C)c1S(=O)(=O)Nc1ccc2c(c1)C(=O)N([C@@H](C)CO)C[C@@H](C)[C@H](CN(C)S(=O)(=O)c1ccc(Cl)cc1)OCCCC[C@H](C)O2 | -13.7% (inactive)
CC(C)CC#Cc1ccc2c(c1)O[C@H](CN(C)Cc1ccccc1F)[C@@H](C)CN([C@@H](C)CO)S2(=O)=O | -3.93% (inactive)
C[C@@H]1CN([C@H](C)CO)S(=O)(=O)c2ccc(C#C[C@@H](C)O)cc2O[C@@H]1CN(C)Cc1ccc(-c2ccccc2)cc1 | 14.4% (inactive)
O=C(Nc1ccccc1F)N1CCCCN2[C@H](CO)[C@@H](c3ccc(-c4cccnc4)cc3)[C@H]2C1 | 5.63% (inactive)
C[C@@H]1CCCCO[C@@H](CN(C)Cc2ccc3c(c2)OCO3)[C@@H](C)CN([C@@H](C)CO)C(=O)c2cc(NC(=O)Nc3ccccc3)ccc2O1 | 6.98% (inactive)
Cc1ccc(-c2ccc([C@H]3[C@H](CO)N4CCCCN(Cc5cncnc5)C[C@@H]34)cc2)cc1 | 20% (inactive)
CC(C)C#Cc1ccc([C@H]2[C@H](CO)N3CCCCN(C(=O)NC(C)C)C[C@@H]23)cc1 | 13.1% (inactive)
C[C@H]1CN([C@@H](C)CO)S(=O)(=O)c2ccc(C#CC3CCCC3)cc2O[C@H]1CN(C)C(=O)Cc1ccncc1 | 6.81% (inactive)
C/C=C/c1ccc([C@H]2[C@H]3CN(S(=O)(=O)c4ccccc4)CCCCN3[C@H]2CO)cc1 | 20.3% (inactive)
CN1c2ccc(-c3ccccc3)cc2[C@H]2[C@H](CCN2C(=O)Cc2ccccn2)[C@H]1CO | 8.34% (inactive)
N#C[C@H]1[C@@H](c2ccc(C3=CCCCC3)cc2)[C@@H](CO)N1C(=O)NC1CCCCC1 | 42.8% (active)
COCC(=O)N(C)C[C@@H]1Oc2ncc(C#Cc3ccccc3OC)cc2C(=O)N([C@@H](C)CO)C[C@H]1C | 1.95% (inactive)
COc1cccc(C#Cc2ccc([C@@H]3[C@H](C#N)N[C@H]3CO)cc2)c1 | -25.2% (inactive)
COc1ccc(-c2ccc([C@H]3[C@H]4CN(C(=O)c5ccc6c(c5)OCO6)CCCCN4[C@H]3CO)cc2)cc1 | 44.1% (active)
C[C@@H]1CCCCO[C@@H](CN(C)Cc2ccc(C(F)(F)F)cc2)[C@@H](C)CN([C@H](C)CO)C(=O)c2cc(NC(=O)Nc3ccccc3)ccc2O1 | -2.03% (inactive)
C[C@@H]1CN([C@H](C)CO)C(=O)c2cc(NS(=O)(=O)c3ccc(Cl)cc3)ccc2O[C@@H](C)CCCCO[C@H]1CN(C)Cc1ccccc1 | 1.2% (inactive)
O=C(c1ccc(F)cc1)N1CCCCN2[C@H](C1)[C@@H](c1ccc(C#CC3(O)CCCC3)cc1)[C@@H]2CO | 2.43% (inactive)

SMILES | cytotoxicity (signal decrease)
Cc1ccc(S(=O)(=O)N2C[C@@H](O)COC[C@@H]3O[C@H](CC(=O)NCc4ccc(Cl)c(Cl)c4)CC[C@H]32)cc1 | 3.54% (inactive)
Cc1ccc(S(=O)(=O)N(C)C[C@@H]2Oc3c(NC(=O)c4nc5ccccc5s4)cccc3C(=O)N([C@H](C)CO)C[C@@H]2C)cc1 | 23.6% (inactive)
O=C(Nc1cccc(F)c1)N1CCCCN2[C@H](CO)[C@H](c3ccc(C#CC4CC4)cc3)[C@@H]2C1 | 35.2% (active)
C[C@H]1CN([C@@H](C)CO)C(=O)c2ccccc2-c2ccccc2CO[C@@H]1CN(C)S(=O)(=O)c1ccc(C(F)(F)F)cc1 | 38.8% (active)
C[C@H](CO)N1C[C@H](C)[C@@H](CN(C)S(=O)(=O)c2ccccc2F)Oc2ncc(C#Cc3ccccc3F)cc2C1=O | 48% (active)
C[C@H]1CN([C@@H](C)CO)S(=O)(=O)c2ccc(C3=CCCCC3)cc2O[C@@H]1CN(C)Cc1ccccc1 | 119% (active)
C[C@@H]1CCCCO[C@@H](CN(C)CC2CC2)[C@H](C)CN([C@H](C)CO)C(=O)c2cc(NC(=O)C3CCCCC3)ccc2O1 | -17.8% (inactive)
C[C@H]1CCCCO[C@H](CN(C)Cc2ccc(C(F)(F)F)cc2)[C@@H](C)CN([C@@H](C)CO)C(=O)c2cc(NC(=O)C3CCCCC3)ccc2O1 | -5.99% (inactive)
O=C(c1cccc(F)c1)N1CC[C@@H]2[C@@H](CO)Nc3ccc(C#Cc4cccc(F)c4)cc3[C@@H]21 | 27.7% (inactive)
C[C@@H]1CN([C@H](C)CO)C(=O)c2cc(NC(=O)Nc3ccc(F)cc3)ccc2O[C@@H](C)CCCCO[C@@H]1CN(C)CC1CCCCC1 | 24.8% (inactive)
CN1C(=O)c2cc(NC(=O)Nc3ccccc3F)ccc2OC[C@H]2O[C@H](CC(=O)NCc3ccc(-c4ccccc4)cc3)CC[C@H]21 | 8.3% (inactive)
C[C@@H]1CN([C@H](C)CO)C(=O)c2cc(-c3cncnc3)cnc2O[C@H]1CN(C)C(=O)Nc1ccc2c(c1)OCO2 | -12.9% (inactive)
C[C@@H]1CCCCO[C@@H](CN(C)Cc2ccc(Cl)c(Cl)c2)[C@H](C)CN([C@H](C)CO)C(=O)c2cc(NC(=O)Nc3ccc(F)cc3)ccc2O1 | 3.22% (inactive)
C[C@H](CO)N1C[C@H](C)[C@@H](CN(C)C(=O)C2CCCCC2)Oc2cc(-c3ccccc3)ccc2S1(=O)=O | 26.2% (inactive)
C[C@H](CO)N1C[C@H](C)[C@H](CN(C)Cc2ccc(C(F)(F)F)cc2)OCCCC[C@H](C)Oc2ccc(NS(=O)(=O)c3ccc(Cl)cc3)cc2C1=O | 98.8% (active)
CCC(=O)N1CCCCN2[C@H](C1)[C@@H](c1ccc(/C=C/c3ccccc3)cc1)[C@@H]2CO | 38.9% (active)
C[C@@H]1CN([C@H](C)CO)C(=O)CCCn2nncc2CO[C@@H]1CN(C)Cc1ccc(C(=O)Nc2ccccc2N)cc1 | 14.8% (inactive)
CCC(=O)N1CCCCN2[C@H](C1)[C@@H](c1ccc(-c3ccc(F)cc3)cc1)[C@@H]2CO | 15.5% (inactive)
CC(C)CC#Cc1ccc2c(c1)O[C@H](CN(C)S(=O)(=O)c1cccc(F)c1)[C@@H](C)CN([C@@H](C)CO)S2(=O)=O | 14.5% (inactive)
COc1cccc(S(=O)(=O)N2CCCCN3[C@H](CO)[C@H](c4ccc(-c5ccncc5)cc4)[C@H]3C2)c1 | 9.65% (inactive)

SMILES | cytotoxicity (signal decrease)
CNC[C@H]1OCCCC[C@H](C)Oc2ccc(NC(=O)Nc3c(C)noc3C)cc2C(=O)N([C@H](C)CO)C[C@H]1C | 6.78% (inactive)
C[C@H]1CN([C@@H](C)CO)S(=O)(=O)c2ccc(C#CCN(C)C)cc2O[C@@H]1CN(C)Cc1ccc(F)cc1 | 48.1% (active)
C[C@@H]1CN([C@@H](C)CO)C(=O)Cc2cc(NC(=O)C3CCCCC3)ccc2O[C@@H]1CN(C)Cc1ccc(C(=O)Nc2ccccc2N)cc1 | 37.8% (active)
C[C@H]1CCCCO[C@H](CN(C)Cc2ccccc2)[C@@H](C)CN([C@@H](C)CO)C(=O)c2cc(NC(=O)NC3CCCCC3)ccc2O1 | 12.5% (inactive)
COc1cccc(S(=O)(=O)N2CCCCN3[C@H](C2)[C@H](c2ccc(C#CC(C)C)cc2)[C@@H]3CO)c1 | 19.3% (inactive)
O=C(C1CC1)N1CCCCN2[C@H](CO)[C@H](c3ccc(-c4cccc(F)c4)cc3)[C@H]2C1 | 2.61% (inactive)
C[C@@H]1CN([C@H](C)CO)S(=O)(=O)c2ccc(C#CC3CCCC3)cc2O[C@@H]1CN(C)C(=O)Cc1ccncc1 | 4.33% (inactive)
O=S(=O)(c1ccc(F)cc1)N1CCCCN2[C@H](C1)[C@H](c1ccc(C3=CCCCC3)cc1)[C@@H]2CO | 12.6% (inactive)
CN1c2ccc(-c3ccccc3)cc2[C@@H]2[C@@H](CCN2C(=O)c2ccncc2)[C@@H]1CO | 5.49% (inactive)
O=C(c1cnccn1)N1CC[C@@H]2[C@H](CO)Nc3ccc(-c4cccc(F)c4)cc3[C@@H]21 | 32.9% (inactive)
C[C@H](CO)N1C[C@H](C)[C@@H](CN(C)Cc2ccc(C(=O)Nc3ccccc3N)cc2)Oc2c(NC(=O)c3ccc(-c4nccs4)cc3)cccc2C1=O | -13.6% (inactive)
CCCNC(=O)N1[C@@H]2c3cccc(=O)n3C[C@H]1[C@H](CO)[C@H]2C(=O)NCC(F)(F)F | 19.4% (inactive)
C[C@@H]1CN([C@H](C)CO)S(=O)(=O)c2ccc(C#CCC3CCCC3)cc2O[C@H]1CN(C)C(=O)CC1CC1 | -5.41% (inactive)
COCCNC[C@@H]1[C@H](c2ccccc2)[C@H](CO)N1c1nc(C)c(C)s1 | -17.4% (inactive)
N#Cc1cccc(-c2ccc([C@H]3[C@H](CO)N4CCCCN(C(=O)Nc5cccc(F)c5)C[C@@H]34)cc2)c1 | 32.4% (inactive)
CC(C)CC#Cc1cnc2c(c1)C(=O)N([C@@H](C)CO)C[C@@H](C)[C@H](CN(C)C(=O)Cc1ccncc1)O2 | -12% (inactive)
C[C@H](CO)N1C[C@H](C)[C@@H](CN(C)Cc2ccc(C(F)(F)F)cc2)OCCCC[C@H](C)Oc2ccc(NC(=O)C3CCCCC3)cc2C1=O | 27.4% (inactive)
C[C@H](CO)N1C[C@H](C)[C@H](CN(C)S(=O)(=O)c2ccc(F)cc2)OCCCC[C@H](C)Oc2ccc(NS(=O)(=O)c3ccc(Cl)cc3)cc2C1=O | 22.2% (inactive)
C[C@H]1CN([C@@H](C)CO)C(=O)CCCn2cc(nn2)CO[C@H]1CN(C)C(=O)c1ccccc1 | 10.9% (inactive)
C[C@@H]1CN([C@@H](C)CO)S(=O)(=O)c2ccc(C#Cc3ccc(F)cc3)cc2O[C@H]1CN(C)S(C)(=O)=O | 25.6% (inactive)
